# Reference: PubChem BioAssay
# Values without a mark were called inactive. Where a call stands in place of a potency, no number is given. For part of these data: Potency and affinity values are given separately. The source made the active and inactive calls. Unless noted, the rule behind the calls is not given here.
# Experiments:
# [1] = antimalarial activity against Dd2 strain (AID 2302;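 active = growth inhibition above 50% at the single 2 µM test dose, taken to imply half-maximal potency below 2 µM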); settings: P. falciparum Dd2 in RBCs, LDH growth readout, 72 h; at 2 µM; hits give high values
# [2] = human hepatoma cell viability loss – ATP luminescence, cytotoxicity control for P. falciparum antimalarial project, primary screen (AID 2303;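 active = inhibition above 50%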); settings: HepG2 viability, 24-48 h, at 10 µM, hits give high values
# [3] = molecular target: L-lactate dehydrogenase (Plasmodium falciparum (isolate CDC / Honduras)) (UniProt Q27743); experiment: PfLDH activity inhibition – cell lysate, 3D7 strain, counter-screen for P. falciparum growth inhibition project (AID 2304); settings: P. falciparum 3D7 crude extract, LDH APAD/NBT absorbance; at 2 µM; hits give high values
# [4] = inhibition of 3D7 malaria parasite growth – strain 3D7 (AID 2306); settings: P. falciparum 3D7 erythrocytic growth, LDH absorbance, 72 h; at 2 µM; hits give high values
# [5] = molecular target: Calcium-dependent protein kinase 1 (Plasmodium falciparum (isolate 3D7)) (UniProt P62344); experiment: PfCDPK1 kinase inhibitors, biochemical, TCAMS library (AID 1159585; cut-off not given, nearly all actives have IC50 up to about 0.98 µM;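 note: inhibitors leave more ATP so luminescence rises with inhibition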); settings: recombinant PfCDPK1, Kinase-Glo ATP depletion luminescence
# [6] = molecular target: Plasmodium falciparum protein kinase 6 (PK6, PF3D7_1337100) (UniProt Q8IDW1); experiment: PfPK6 kinase inhibitors, biochemical, TCAMS library (AID 1159586); settings: recombinant PfPK6, Kinase-Glo ATP depletion luminescence
# [7] = molecular target: Protein kinase 7 (PK7), Plasmodium falciparum 3D7 (PF3D7_0213400) (UniProt Q7YTF7); experiment: inhibition of Plasmodium PK7 catalytic activity – biochemical, TCAMS antimalarial set, Kinase-Glo luminescence (AID 1159587); settings: recombinant PfPK7, Kinase-Glo ATP depletion luminescence
# [8] = molecular target: Calcium-dependent protein kinase 4 (Plasmodium falciparum (isolate 3D7)) (UniProt Q8IBS5); experiment: PfCDPK4 kinase inhibitors, biochemical, TCAMS library (AID 1159588; cut-off not given, nearly all actives have IC50 up to about 0.91 µM); settings: recombinant PfCDPK4, Kinase-Glo ATP depletion luminescence
# Calcium-dependent protein kinase 4 (Plasmodium falciparum (isolate 3D7)), sequence (Q8IBS5 whole entry, looked up): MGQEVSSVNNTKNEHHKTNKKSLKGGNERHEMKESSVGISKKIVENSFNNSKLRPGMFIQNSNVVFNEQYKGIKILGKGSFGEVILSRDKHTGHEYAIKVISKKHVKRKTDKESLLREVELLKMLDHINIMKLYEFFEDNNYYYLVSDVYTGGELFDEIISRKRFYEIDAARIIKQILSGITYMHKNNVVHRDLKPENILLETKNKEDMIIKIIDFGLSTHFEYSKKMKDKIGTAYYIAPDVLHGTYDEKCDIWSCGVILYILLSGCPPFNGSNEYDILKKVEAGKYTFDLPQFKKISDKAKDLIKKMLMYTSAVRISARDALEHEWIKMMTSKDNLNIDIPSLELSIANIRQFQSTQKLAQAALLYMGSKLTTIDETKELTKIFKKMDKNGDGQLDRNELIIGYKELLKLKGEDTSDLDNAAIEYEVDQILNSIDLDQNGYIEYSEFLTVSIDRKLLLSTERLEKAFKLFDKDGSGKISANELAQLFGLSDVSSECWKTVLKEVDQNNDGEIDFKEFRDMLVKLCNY
# L-lactate dehydrogenase (Plasmodium falciparum (isolate CDC / Honduras)), sequence (Q27743 whole entry, looked up): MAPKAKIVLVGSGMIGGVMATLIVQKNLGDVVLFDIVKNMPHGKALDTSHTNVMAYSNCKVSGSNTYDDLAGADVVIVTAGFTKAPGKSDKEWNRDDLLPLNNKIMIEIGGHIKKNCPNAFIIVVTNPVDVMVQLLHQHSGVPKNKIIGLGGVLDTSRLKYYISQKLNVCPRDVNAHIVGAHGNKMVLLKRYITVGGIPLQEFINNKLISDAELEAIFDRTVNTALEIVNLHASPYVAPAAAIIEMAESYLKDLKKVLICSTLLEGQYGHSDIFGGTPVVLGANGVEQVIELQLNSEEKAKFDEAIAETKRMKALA
# Plasmodium falciparum protein kinase 6 (PK6, PF3D7_1337100), sequence (Q8IDW1 1-305): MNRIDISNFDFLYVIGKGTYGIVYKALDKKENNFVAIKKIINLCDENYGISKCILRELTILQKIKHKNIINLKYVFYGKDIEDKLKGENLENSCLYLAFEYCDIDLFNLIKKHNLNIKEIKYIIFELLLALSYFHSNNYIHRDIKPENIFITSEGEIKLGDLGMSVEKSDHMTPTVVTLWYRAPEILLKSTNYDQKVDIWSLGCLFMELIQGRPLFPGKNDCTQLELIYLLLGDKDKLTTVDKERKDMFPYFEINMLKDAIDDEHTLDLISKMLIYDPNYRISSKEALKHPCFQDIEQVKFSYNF
# Calcium-dependent protein kinase 1 (Plasmodium falciparum (isolate 3D7)), sequence (P62344 whole entry, looked up): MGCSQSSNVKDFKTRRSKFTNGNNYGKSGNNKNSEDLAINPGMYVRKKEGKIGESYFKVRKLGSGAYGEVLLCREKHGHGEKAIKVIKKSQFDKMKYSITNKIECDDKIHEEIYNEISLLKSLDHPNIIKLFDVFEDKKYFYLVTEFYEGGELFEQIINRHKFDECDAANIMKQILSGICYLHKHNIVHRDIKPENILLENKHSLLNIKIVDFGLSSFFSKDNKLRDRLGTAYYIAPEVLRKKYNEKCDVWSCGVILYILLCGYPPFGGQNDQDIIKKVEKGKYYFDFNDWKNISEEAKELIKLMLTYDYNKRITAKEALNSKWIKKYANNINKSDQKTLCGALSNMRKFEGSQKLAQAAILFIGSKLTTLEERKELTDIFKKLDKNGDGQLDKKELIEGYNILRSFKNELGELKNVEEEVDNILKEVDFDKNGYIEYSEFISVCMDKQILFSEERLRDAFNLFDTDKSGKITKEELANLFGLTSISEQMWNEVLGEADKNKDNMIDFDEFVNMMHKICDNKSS
# Protein kinase 7 (PK7), Plasmodium falciparum 3D7 (PF3D7_0213400), sequence (Q7YTF7 1-343): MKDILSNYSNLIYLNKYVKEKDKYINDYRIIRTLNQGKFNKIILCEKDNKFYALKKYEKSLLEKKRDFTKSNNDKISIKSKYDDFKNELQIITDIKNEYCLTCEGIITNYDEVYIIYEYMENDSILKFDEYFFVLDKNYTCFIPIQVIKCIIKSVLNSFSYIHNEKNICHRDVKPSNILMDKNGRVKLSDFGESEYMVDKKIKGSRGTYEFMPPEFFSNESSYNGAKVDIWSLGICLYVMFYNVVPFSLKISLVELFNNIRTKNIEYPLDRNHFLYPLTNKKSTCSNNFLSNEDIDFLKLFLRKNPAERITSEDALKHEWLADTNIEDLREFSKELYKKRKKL
SMILES,growth inhibition [1],inhibition [2],inhibition [3] [%],growth inhibition [4],outcome [5],outcome [6],outcome [7],outcome [8]
CCCCCCCN1CC[C@@H](CCCc2ccnc3ccc(OCCCCN=C(N)NO)cc23)[C@@H](CC)C1,39%,27%,2,90% (active),inactive,inactive,inactive,inactive
Cc1ccc(F)cc1-c1cc(N2CCCN(C(=O)c3ccc(Br)o3)CC2)ncn1,91% (active),0%,0,94% (active),inactive,inactive,inactive,inactive
Cc1ccc(S(=O)(=O)N(CCCN2CCN(C)CC2)Cc2csc(-c3ccc(CNCc4ccccc4)cc3)n2)cc1,90% (active),15%,3,97% (active),inactive,inactive,inactive,inactive
COc1ccc(C(=O)N2CCC(CN3CCOC(c4ccccc4)(c4ccccc4)C3)CC2)cc1,96% (active),19%,5,95% (active),inactive,inactive,inactive,inactive
Fc1ccc2nc(-c3ccc(-c4ccc(CNCCN5CCNCC5)cc4)cc3)[nH]c2c1,70% (active),94% (active),-3,96% (active),inactive,inactive,inactive,inactive
COc1ccc(CNc2ncc(-c3ccsc3)c(-c3nccs3)n2)cc1OC,69% (active),10%,-1,86% (active),inactive,inactive,inactive,inactive
N#Cc1ccc2c(c1)CCN(CCC1CCC(NC(=O)/C=C/c3cccc4ccccc34)CC1)CC2 (configuration not stated),12%,16%,-6,96% (active),inactive,inactive,inactive,inactive
CC(C)CCN1CCCN(Cc2ccc(C(=O)NCc3ccc(Cl)cc3)cc2)CC1,-4%,16%,1,84% (active),inactive,inactive,inactive,inactive
O=C(Nc1ccccc1)N1CCOC(CCN2CCC(F)(F)CC2)(c2ccc(Cl)c(Cl)c2)C1 (configuration not stated),100% (active),20%,3,102% (active),inactive,inactive,inactive,inactive
O=C(NCCc1ccc(Cl)c(Cl)c1)C1CCCN(C(=O)c2ccc(O)c(-c3ccc(Cl)c(Cl)c3)c2)C1 (configuration not stated),65% (active),-9%,-3,96% (active),inactive,inactive,inactive,inactive
CC(C)Cn1cc(C2CCN(CCN3CCC(CNC(=O)c4ccc(NC(=O)c5ccc(Cl)cc5)cc4)CC3)CC2)c2ccccc21,99% (active),28%,-2,101% (active),inactive,inactive,inactive,inactive
CN(C)S(=O)(=O)c1cc(-c2ccc3nccc(-c4cccc(S(N)(=O)=O)c4)c3c2)cnc1N,98% (active),35%,-2,100% (active),inactive,inactive,inactive,inactive
CCc1cn2c3c(cc(C(=O)N[C@@H](Cc4ccccc4)[C@H](O)CNC4CC4)cc13)N(CC)S(=O)(=O)CC2,99% (active),13%,-3,98% (active),inactive,inactive,inactive,inactive
NC(N)=NC(=O)Nc1cc(Br)c(Cl)c(Br)c1,83% (active),0%,4,101% (active),inactive,inactive,inactive,inactive
Brc1cc(CNCCCNc2nc3ccccc3[nH]2)sc1Br,21%,10%,8,100% (active),inactive,inactive,inactive,inactive
COc1ccc(C[C@@H](N)C(=O)N[C@H]2[C@@H](O)[C@H](n3cnc4c(N(C)C)ncnc43)O[C@@H]2CO)cc1,100% (active),99% (active),0,101% (active),inactive,inactive,inactive,inactive
Cc1cccc2[nH]c(-c3cccc(-c4cccc(CNCCN5CCNCC5)c4)c3)nc12,0%,11%,1,90% (active),inactive,inactive,inactive,inactive
O=C(Nc1ccc([N+](=O)[O-])cc1)Nc1cc(C(F)(F)F)ccc1F,46%,8%,-4,89% (active),inactive,inactive,inactive,inactive
CC(C)N1CCC(NC(=O)N2CCCN(c3ncnc4cc(-c5ccc(Cl)cc5)sc34)CC2)CC1,7%,6%,7,81% (active),inactive,inactive,inactive,inactive
NC1=NC(c2ccccc2)N(c2ccccc2)C(N)=N1 (configuration not stated),85% (active),0%,2,96% (active),inactive,inactive,inactive,inactive

SMILES,growth inhibition [1],inhibition [2],inhibition [3] [%],growth inhibition [4],outcome [5],outcome [6],outcome [7],outcome [8]
Cc1nnc2c(NC(=O)/C=C/c3ccc(OC(F)(F)F)cc3)cc3cc(Cl)ccc3n12,99% (active),19%,4,94% (active),inactive,inactive,inactive,inactive
Fc1ccc([C@H]2N=C(SCCSC3=N[C@H](c4ccc(F)cc4)[C@H](c4ccc(F)cc4)N3)N[C@H]2c2ccc(F)cc2)cc1,69% (active),18%,-5,99% (active),inactive,inactive,inactive,inactive
Cc1ccccc1CNc1noc(-c2c(F)cccc2Cl)n1,90% (active),14%,-5,97% (active),inactive,inactive,inactive,inactive
CON(C)C(=O)[C@@H](CCCCNC(=O)OCc1ccccc1)NC(=O)OC(C)(C)C,-1%,5%,-4,98% (active),inactive,inactive,inactive,inactive
COc1cccc2c(NN=Cc3ccccc3[N+](=O)[O-])ccnc12,43%,8%,-3,99% (active),inactive,inactive,inactive,inactive
OC(CNCc1ccccc1OCc1ccccc1)c1cccc(Cl)c1 (configuration not stated),100% (active),-6%,7,100% (active),inactive,inactive,inactive,inactive
Cc1cccc2[nH]c(-c3ccc(-c4ccc(NC(=O)C(=O)c5cccn5C)cc4)cc3)nc12,15%,40%,8,95% (active),inactive,inactive,inactive,inactive
Oc1ccc2[nH]cc(C3CCN(CCCCCCCCCN4CCC(c5c[nH]c6ccc(O)cc56)CC4)CC3)c2c1,2%,22%,-5,101% (active),inactive,inactive,inactive,inactive
CCOc1cc(CC)ccc1C1CCN(CCN2CCC(NC(=O)c3ccc(-c4ccc(C(C)=O)cc4)cc3)CC2)CC1,8%,25%,-1,100% (active),inactive,inactive,inactive,inactive
CC(C)n1nc(C(=O)N2CCN(c3ccccc3)CC2)c2ccccc2c1=O,3%,34%,0,96% (active),inactive,inactive,inactive,inactive
Cc1cc2nc(-c3ccc(C(=O)NCc4cccc(C(F)(F)F)c4)cc3)[nH]c2cc1C,34%,4%,-9,98% (active),inactive,inactive,inactive,inactive
COc1ccc(OC)c(-c2cccc(-c3cccc(NC(=O)c4ccc([N+](=O)[O-])o4)c3)n2)c1,97% (active),75% (active),-7,98% (active),inactive,inactive,inactive,inactive
Oc1cc2c(cc1CN1CCN(Cc3cccs3)CC1)CCC2,91% (active),10%,-7,99% (active),inactive,inactive,inactive,inactive
Oc1[nH]c2ccccc2c1N=NC(=S)N1CCOCC1,75% (active),51% (active),6,95% (active),inactive,inactive,inactive,inactive
Cc1cccc2[nH]c(-c3ccc(-c4cccc(NC(=O)Nc5ccccc5)c4)cc3)nc12,14%,18%,9,101% (active),inactive,inactive,inactive,inactive
O=C(/C=C/c1ccc(Cl)c(Cl)c1)NCCCCCN1CCC(NC(=O)Nc2ccc(Cl)cc2F)CC1,40%,100% (active),-8,101% (active),inactive,inactive,inactive,inactive
CC(C)CNCc1cccc(-c2ccccc2CN(C(=O)NCCc2ccccc2)C2CCN(Cc3ccccc3)CC2)c1,82% (active),42%,-6,89% (active),inactive,inactive,inactive,inactive
O=C(NCc1cccc(F)c1)Nc1cccc(-c2ccc(-c3nc4ccc(F)cc4[nH]3)cc2)c1,0%,46%,-3,84% (active),inactive,inactive,inactive,inactive
CC(C)CNCc1cccc(-c2cccc(CN(CCCN3CCN(C)CC3)C(=O)Nc3ccccc3)c2)c1,76% (active),25%,1,95% (active),inactive,inactive,inactive,inactive
